Screening results: PubChem, National Center for Advancing Translational Sciences (NCATS)
Sampled rows, rich in hits. Any-hit rate of the full collection: about 19%.
HT1080 IDH1KD tx – qHTS for induction of synthetic lethality in tumor cells producing 2HG: qHTS for the HT-1080-IDH1KD cell line; Potency, µM (top dose mostly 46.1 µM), inactives show at the highest dose activity, negative = toxicity, usual class: cytotoxic; AID 686971, 2013; HT-1080 IDH1 knockdown viability, ATP luminescence, 48 h; 2% of 360,000 active;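 further: 0% = DMSO wells and -100% = cell-free medium wells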
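Knockdown cells (IDH1KD HT-1080) received compounds 2 h after plating at 750 cells/well and were kept 48 h at 37 °C in 5% FBS RPMI. A CellTiter-Glo luminescence read gave % activity for curve fitting.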
HT1080-NT tox – qHTS for induction of synthetic lethality in tumor cells producing 2HG: qHTS for the HT-1080-NT fibrosarcoma cell line. HT-1080-NT fibrosarcoma viability, CellTiter-Glo ATP luminescence, 48 h. Potency, µM (doses to about 46.1 µM), inactives show top-dose activity, negative = less viability, hits mostly cytotoxic. 1.6% of 360,000 active;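 further: NT is the 2HG producing partner of a matched IDH1 knockdown line; 0% = DMSO-treated cells and -100% = media-only wells without cells; nearly all actives have a fitted effect of over 55% in size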
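Compounds were tested in concentration-response format on HT-1080-NT cells for 48 hours at 37 degrees C. Cell viability came from CellTiter-Glo luminescence; curves were classified by r2, response magnitude and activity.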
KB-3-1 cytotox – qHTS assay for MDR1-selective chemotherapeutics: Primary screen using the parental adenocarcinoma cell KB-3-1; Potency, µM (titrated, usually from 46.1 µM), hits mostly cytotoxic; KB-3-1 viability, CellTiter-Glo ATP luminescence, 72 h; 1.4% of 400,000 active; further: nearly all actives have a fitted effect of over 60% in size
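Viability of parental KB-3-1 cells, measured by CellTiter-Glo luminescence, followed a 72 h incubation at 37 °C with pinned compounds in phenol-red-free DMEM containing 10% FBS.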
DT40 TDP1 no CPT – qHTS for Inhibitors of human tyrosyl-DNA phosphodiesterase 1 (TDP1): qHTS in cells in absence of CPT; DT40 Tdp1-/- hTDP1 cells, no CPT, ATP luminescence, 48 h; Potency, µM (top dose mostly 46.2 µM), for inactives: at the highest dose activity change, negative = growth inhibition, usual class: inhibitors; 15% of 420,000 active; AID 686978, 2013; further: nearly all actives have a fitted effect of over 55% in size
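Chicken DT40 Tdp1-/- cells complemented with human TDP1, screened without camptothecin (DMSO vehicle only), 400 cells/well. Compounds pin-transferred, cells incubated at 37 °C for at least 48 hr. Growth read as ATP-dependent luminescence (CellTiter-Glo, 30 min at RT).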
TDP1 cell CPT – qHTS for Inhibitors of human tyrosyl-DNA phosphodiesterase 1 (TDP1): qHTS in cells in presence of CPT; chicken DT40 Tdp1-/-;hTDP1 cells + 20 nM CPT, ATP luminescence, 48 h; Potency, µM (highest dose often 46.2 µM), without a hit: top-dose activity change, negative = growth inhibition, usual class: inhibitors; 12% of 420,000 active; AID 686979, 2013; further: nearly all actives have a fitted effect of over 55% in size
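Cell growth measured by CellTiter-Glo luminescence after a minimum 48 h, 37 C compound exposure with 20 nM CPT in Tdp1-knockout DT40 cells stably expressing hTDP1, seeded 400/well; qHTS titration format.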
KB-V1 MDR tox – qHTS assay for MDR1-selective chemotherapeutics: Primary screen using the drug-selected MDR subline cells KB-V1 | KB-V1 MDR cells viability, CellTiter-Glo, 72 h | Potency, µM (doses to about 46.1 µM), actives largely listed as cytotoxic | 3.4% of 400,000 active; further: nearly all actives have a fitted effect of over 60% in size
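Cytotoxicity via CellTiter-Glo luminescence after 72 h compound exposure at 37 degrees C. Cells: drug-selected KB-V1 line, DMEM phenol-red free plus 10% FBS. Compounds tested at multiple concentrations; normalized data fitted to concentration-effect curves.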
The depositor's hits bear a star; i = inactive; ? = inconclusive; . = no result given; [ ] = remark or other dose. The call rests on the fitted dose curve; in most records, active means well fitted curve in the direction sought with a large enough effect; inconclusive means small, poorly fitted or top-dose-only effect, or another doubt; inactive means no such curve, though single readings can be large; an effect the other way counts as inactive or inconclusive. Unless noted, on the % scale 0 is the no-effect control and ±100 the full control effect; potency means the concentration at half of the fitted maximal effect.

SMILES | HT1080 IDH1KD tx | HT1080-NT tox | KB-3-1 cytotox | DT40 TDP1 no CPT | TDP1 cell CPT | KB-V1 MDR tox
Cn1c(=O)cc(OCCCC(=O)NCc2ccc(F)cc2Cl)c2ccccc21 | 15.0% | 27.8% | i | ? | -26.4% | ?
CCn1c2ccccc2c2cc(N=C3SC(CC(=O)Nc4ccccc4OC)C(=O)N3C)ccc21 (configuration not stated) | -1.6% | 6.1% | i | 25.9µM* | ? | i
CCc1ccc(NC(=O)NCC2CCN(Cc3cccc(Cl)c3)CC2)cc1 | -7.2% | ? | ? | 13µM* | ? | i
Cc1ccc(CN(Cc2ccco2)C(=O)c2oc3cc(Br)ccc3c2C)cc1 | . | . | i | ? | ? | i
COCCN1C(=O)c2oc3ccccc3c(=O)c2C1c1ccc(C(=O)OC)cc1 (configuration not stated) | -0.6% | -0.1% | i | -4.5% | -11.1% | i
CC(Oc1ccc(Cl)cc1)C(=O)NCC1CCCO1 (configuration not stated) | -4.7% | -2.2% | i | -1.7% | 8.0% | i
CC(C)CNC(=O)CSc1nc(-c2cccs2)cc(C(F)(F)F)n1 | -7.2% | -3.6% | i | ? | ? | i
COc1ccccc1N1CCN(C(=O)c2c(-c3ccccc3)noc2C)CC1 | 14.6µM* | ? | 4.61µM* | 7.31µM* | 10.3µM* | ?
CCN1CCN(C(=S)NC(=O)c2cc(OC)c(OC)c(OC)c2)CC1 | 5.0% | 4.1% | i | -1.7% | 6.9% | i
COc1ccc(C(=O)C=Cc2ccc(OCc3ccccc3)c(OC)c2)cc1OC | ? | ? | ? | 4.61µM* | 7.31µM* | ?
O=c1c2ccccc2nc2n1CC/C2=C/N1CCN(c2cccc(C(F)(F)F)c2)CC1 | 0.2%[9.24 µM] | ? | i | ? | 18.4µM* | i
CCOC(=O)c1scc(-c2ccccc2)c1S(=O)(=O)Nc1cc(Cl)c(OC)cc1OC | . | . | i | 14.6µM* | ? | i
C[C@]12CCC(=O)C=C1CCC1C3CC[C@](O)(C(=O)CO)[C@@]3(C)CC3OC312 (some centres not stated) | . | . | . | -2.2%[9.04 µM] | -11.0%[9.04 µM] | .
CCOC(=O)c1cccc(NC(=O)CSc2cc(=O)n(C)c3ccccc23)c1 | . | . | i | ? | 20.6µM* | i
Cc1ccc(NC(=O)c2sc3nc(C)nc(N4CCN(c5ccccn5)CC4)c3c2C)c(C)c1 | -9.5% | -4.0% | i | ? | -26.1% | i
O=C(NCC1CC1)c1cccc2c1C(=O)c1ccc(N3CCCC3)cc1S2(=O)=O | 6.0% | 0.4% | i | ? | ? | i
CCOC(=O)N(C)c1c(CC)nc2c(OCc3ccc(Cl)cc3)cccn12 | ? | ? | i | 14.6µM* | 20.6µM* | i
CC(C)(C)OC1NS(=O)(=O)OCC1NCOC(Cl)(Cl)Cl (configuration not stated) | 0.0% | 1.7% | i | 3.66µM* | 3.26µM* | i
O=C(CCl)N(Cc1cc(=O)[nH]c2ccccc12)c1ccccc1 | ? | -13.6% | i | 2.31µM* | 4.11µM* | i
Cc1cccc(NC(=O)CSc2nc3ccc(NC(=O)c4ccco4)cc3s2)c1 | . | . | i | 2.59µM* | 10.3µM* | i
CCOC(=O)c1ccc(NC(=O)c2cc(S(=O)(=O)N3CCOCC3)cn2C)cc1 | 6.4% | 1.7% | i | ? | ? | i
C[C@@H]1CN([C@H](C)CO)C(=O)c2c(c3ccccc3n2C)-c2ccccc2CO[C@H]1CN(C)Cc1cccc(C(=O)O)c1 | -4.4% | -11.0% | i | -15.7% | -19.5% | i
Cc1ccc(C(=O)NC(=S)N2CC(C)OC(C)C2)cc1[N+](=O)[O-] (configuration not stated) | 2.82µM* | 3.55µM* | i | ? | ? | ?
Cc1cc(C(=O)C(=O)Nc2nncs2)c(C)n1-c1ccc(Cl)cc1 | . | . | i | -28.4% | -29.6% | i
CCOc1cc2c3c(c1)C1(Nc4ccccc4S1)C(=O)N3C(C)(C)CC2C (configuration not stated) | ? | ? | i | ? | 18.4µM* | i
SMILES | HT1080 IDH1KD tx | HT1080-NT tox | KB-3-1 cytotox | DT40 TDP1 no CPT | TDP1 cell CPT | KB-V1 MDR tox
CCOC(=O)c1nc(Nc2cccc(C)c2)c2ccccc2n1 | -10.8% | 1.1% | i | 11.6µM* | 23.1µM* | ?
COCCn1c(=O)c(C)nc2cnc(Oc3cccc(Cl)c3)nc21 | . | . | . | -14.3% | -26.8% | .
Cc1ccccc1-c1noc(-c2ccc(N3CCCC3)c([N+](=O)[O-])c2)n1 | . | . | i | -14.1% | -9.5% | i
Cc1c(C(=O)N(Cc2ccc(N(C)C)cc2)Cc2ccco2)oc2cc(Br)ccc12 | . | . | . | 9.2µM* | 23.1µM* | .
CC(=O)OCCCNc1cc(Sc2ccc(C)cc2)c2nonc2c1[N+](=O)[O-] | -14.5% | -5.3% | ? | 3.26µM* | 2.91µM* | i
CCOC(=O)C1CCN(c2ncnc3c2[nH]c2cccc(OC)c23)CC1 | -10.8% | -7.1% | i | 25.9µM* | ? | i
C[C@@H]1CN([C@@H](C)CO)C(=O)c2c(c3ccccc3n2C)-c2ccccc2CO[C@H]1CN(C)S(=O)(=O)c1ccc(C(F)(F)F)cc1 | -0.7% | -3.8% | i | -15.7% | -26.2% | i
COC(=O)C1=C(C)NC(=O)NC1c1ccc(OC(=O)c2ccco2)cc1 (configuration not stated) | -1.2% | -4.4% | i | -4.8% | 8.1% | i
COc1ccc(CCNCc2ccc(OCc3ccccc3)cc2)cc1 | 18.4µM* | ? | i | ? | ? | i
CCn1c(=O)c2cc(C(=O)Nc3cc(OC)c(OC)c(OC)c3)sc2c2ccccc21 | . | . | i | 6.51µM* | 9.2µM* | ?
